Some test systems named below: SK-MEL-2 melanoma; EKVX NSCLC; SN12C renal; UO-31 renal; TK-10 renal; ACHN renal; CAKI-1 renal; A498 renal; CCRF-CEM leukemia; MOLT-4 leukemia.
What all share (experiment): NCI-60 one-dose screen, 48 h (100 = growth as untreated, 0 = no growth, -100 = all killed)
Common to all, as to settings: 10 µM unless noted

Where “and” joins values, the source holds several entries; their conditions need not be identical. Equal entries are not always repeated. This is part of a sample that, as a whole, favours compounds with a hit. Of some 83,000 tested, about 20% had one in any assay.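 Step 1: grow cells in 96-well plates. Step 2: add test compound at a single concentration. Step 3: incubate 48 h. Step 4: record percent growth.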 Calls of active or inactive are those of the source. The calls were made as follows: active = growth percent below 10; inactive = the rest. Where a SMILES comes first, the peptide text is derived from it. The star is where a group is joined. Trt = c1ccc(C(c2ccccc2)(c2ccccc2)*)cc1; Cbz = O=C(OCc1ccccc1)*

In the case of `COC(=O)c1nc(=S)[nH]c(C(=O)OC)c1C(=O)c1ccc2ccccc2c1`, the growth in the assay with SK-MEL-2 melanoma is 104% (inactive); with EKVX NSCLC it was 103% (inactive); in the assay on SN12C renal, 97.2% (inactive); in the assay with UO-31 renal, 81% (inactive); in the assay with TK-10 renal, 109% (inactive); in the assay on ACHN renal it was 101% (inactive). Moreover, the growth in the assay on CAKI-1 renal is 86.2% (inactive); with A498 renal, 119% (inactive); in the assay with CCRF-CEM leukemia it was 102% (inactive); in the assay on MOLT-4 leukemia, 103% (inactive).
Turning to `COC(=O)C(CSC(c1ccccc1)(c1ccccc1)c1ccccc1)NC(=O)C(CC(N)=O)NC(=O)OCc1ccccc1` (stereo not drawn) (Cbz-Asn-Cys(Trt)-OMe; configuration not given here), the growth is -23% (active) in the assay with SK-MEL-2 melanoma; 36.6% (inactive) in the assay on EKVX NSCLC; 29.2% (inactive) in the assay with SN12C renal; 58.4% (inactive) in the assay with UO-31 renal; 48.4% (inactive) in the assay with TK-10 renal; 28.3% (inactive) in the assay with ACHN renal. For the same compound, the growth in the assay with CAKI-1 renal is 44.3% (inactive); in the assay on A498 renal, 21.1% (inactive); with CCRF-CEM leukemia, 40.3% (inactive); with MOLT-4 leukemia, 3.12% (active).
Regarding `COC(=O)Nc1nc2ccc(C(=O)c3ccccc3)cc2[nH]1`, the growth in the assay on SK-MEL-2 melanoma was 44.1% (inactive) and 45.4% (inactive) and -21.7% (active); in the assay on EKVX NSCLC it was 60.4% (inactive) and 39% (inactive) and 21.6% (inactive); in the assay on SN12C renal it was 54.9% (inactive) and 28.7% (inactive) and 58.1% (inactive); in the assay with UO-31 renal, 48% (inactive) and 38.3% (inactive) and 25.3% (inactive); in the assay on TK-10 renal, 65% (inactive) and 75.9% (inactive) and 44.6% (inactive); with ACHN renal, 48.3% (inactive) and 54.2% (inactive). Moreover, the growth in the assay with CAKI-1 renal is 48.8% (inactive) and 27.1% (inactive) and 15% (inactive); in the assay on A498 renal, 13.9% (inactive) and 14.6% (inactive) and -12.2% (active); with CCRF-CEM leukemia it was 15.7% (inactive) and -14.1% (active) and 1.15% (active); in the assay with MOLT-4 leukemia it was 19.3% (inactive) and 7.52% (active) and 7.55% (active).
Consider `CCC1OC(OC)C=CC1=O` (centres undefined), for which the growth in the assay with SK-MEL-2 melanoma was 129% (inactive); in the assay on EKVX NSCLC, 89% (inactive); in the assay on SN12C renal, 94.7% (inactive); in the assay on UO-31 renal it was 93.4% (inactive); in the assay on TK-10 renal, 110% (inactive); in the assay on ACHN renal, 113% (inactive). The growth is 113% (inactive) in the assay with CAKI-1 renal, 90.3% (inactive) in the assay on A498 renal, 94.5% (inactive) in the assay on CCRF-CEM leukemia and 103% (inactive) in the assay with MOLT-4 leukemia.
As for `Nc1ncnc2c1ncn2C1OC(CO)C(O)C1O` (centres undefined), the growth with SK-MEL-2 melanoma is 144% (inactive) and 67.2% (inactive) and 121% (inactive); with EKVX NSCLC it was 116% (inactive) and 88.3% (inactive) and 105% (inactive); with SN12C renal, 103% (inactive) and 90.3% (inactive) and 97.5% (inactive); in the assay on UO-31 renal it was 92.9% (inactive) and 76.6% (inactive) and 90.3% (inactive); with TK-10 renal it was 114% (inactive) and 106% (inactive) and 118% (inactive); with ACHN renal, 111% (inactive) and 84.1% (inactive) and 98.9% (inactive). Moreover, the growth was 103% (inactive) and 109% (inactive) and 94.5% (inactive) in the assay with CAKI-1 renal; 123% (inactive) and 107% (inactive) and 128% (inactive) in the assay with A498 renal; 96.7% (inactive) and 119% (inactive) and 105% (inactive) in the assay on CCRF-CEM leukemia; 102% (inactive) and 111% (inactive) and 109% (inactive) in the assay with MOLT-4 leukemia.
As for `O=C1c2ccccc2C(=O)c2sc(Nc3ccc(Cl)cc3)nc21`, the growth with SK-MEL-2 melanoma was 35.9% (inactive); in the assay with EKVX NSCLC, 53.6% (inactive); in the assay with SN12C renal it was -80.3% (active); in the assay on UO-31 renal it was 21.7% (inactive); with TK-10 renal it was 174% (inactive); in the assay with ACHN renal, -23.4% (active). Further, the growth in the assay with CAKI-1 renal is 75% (inactive); in the assay with A498 renal it was 87.3% (inactive); with CCRF-CEM leukemia it was 13.1% (inactive); in the assay with MOLT-4 leukemia, 6.68% (active).
On to `CC1OC(OC2C(OC3CCC4(C)C(CCC5(C)C4CC=C4C6CC(C)(C)CCC6(CO)C(O)CC45C)C3(C)C)OC(C(=O)O)C(OC3OC(COC4OC(CO)C(O)C(O)C4O)C(O)C(O)C3O)C2O)C(O)C(O)C1O` (centres undefined), for which the growth with SK-MEL-2 melanoma was -75.3% (active); with EKVX NSCLC, -74.8% (active); with SN12C renal, -77.7% (active); in the assay with UO-31 renal it was -88.7% (active); with TK-10 renal, -69.3% (active); with CAKI-1 renal, -95.3% (active). Further, the growth is -88% (active) in the assay on A498 renal, -26.3% (active) with CCRF-CEM leukemia and -67% (active) in the assay with MOLT-4 leukemia.
On to `O=Nc1ccccc1N=O`, for which the growth in the assay with SK-MEL-2 melanoma is 90.2% (inactive); in the assay with EKVX NSCLC, 88.7% (inactive); with SN12C renal, 71.6% (inactive); in the assay with UO-31 renal, 64% (inactive); in the assay with TK-10 renal, 115% (inactive); with CAKI-1 renal, 81.1% (inactive). Besides, the figures for the growth in the assay with A498 renal, with CCRF-CEM leukemia and in the assay with MOLT-4 leukemia were 110% (inactive), 97.5% (inactive) and 99.9% (inactive), respectively.
Take `CCN(CC)CC(C)(C)C(=O)/C=C/c1ccc(Cl)c(Cl)c1`: the growth was -33.2% (active) in the assay with SK-MEL-2 melanoma; 28.2% (inactive) in the assay with EKVX NSCLC; -43.8% (active) with SN12C renal; -72% (active) in the assay on UO-31 renal; -34.7% (active) in the assay on TK-10 renal; -32.3% (active) in the assay on CAKI-1 renal. Also, the growth is -24.3% (active) in the assay on A498 renal, 5.91% (active) with CCRF-CEM leukemia and 2.21% (active) in the assay with MOLT-4 leukemia.
For `CC1SC(=S)N(c2ccc(Cl)cc2)C1=O` (centres undefined), the growth in the assay with SK-MEL-2 melanoma was 98.2% (inactive); in the assay with EKVX NSCLC, 87.8% (inactive) and 89.7% (inactive); with SN12C renal it was 93% (inactive) and 85.6% (inactive); in the assay with UO-31 renal it was 78.9% (inactive) and 73.9% (inactive); in the assay on TK-10 renal, 103% (inactive) and 114% (inactive); in the assay with CAKI-1 renal it was 109% (inactive) and 82.2% (inactive). Also, the growth in the assay with A498 renal was 143% (inactive) and 122% (inactive); in the assay on CCRF-CEM leukemia it was 113% (inactive) and 94.8% (inactive); with MOLT-4 leukemia it was 83.6% (inactive) and 86.9% (inactive).
As to `S=C(N/N=C/c1ccccn1)Nc1ccccn1`, the growth is -5.58% (active) with SK-MEL-2 melanoma; 41.4% (inactive) in the assay with EKVX NSCLC; 33.7% (inactive) in the assay on SN12C renal; 13% (inactive) with UO-31 renal; 31.4% (inactive) with TK-10 renal; 15.9% (inactive) in the assay on ACHN renal. Also, the figures for the growth in the assay on CAKI-1 renal, in the assay on CCRF-CEM leukemia and with MOLT-4 leukemia were 13.2% (inactive), -14.8% (active) and -27.6% (active), respectively.
`CC(=O)ON=C1C=CC(=C(C#N)c2ccccc2)C=C1`: the growth in the assay with SK-MEL-2 melanoma was 41.2% (inactive); with EKVX NSCLC, 82.7% (inactive); in the assay on SN12C renal it was 18% (inactive); with UO-31 renal it was 38% (inactive); in the assay on TK-10 renal, 21.1% (inactive); in the assay with CAKI-1 renal it was 19.9% (inactive). For the same compound, the growth with A498 renal is 102% (inactive); in the assay on CCRF-CEM leukemia, 23.5% (inactive); with MOLT-4 leukemia, 40.8% (inactive).

The record behind these values is PubChem BioAssay (NCI).
